PubChem BioAssay (NCATS)
Where “and” joins values, the source holds several entries; their conditions need not be identical. Equal entries are not always repeated. Results filed as inconclusive are left out. Some structures have more than one record in an assay (separate samples or runs), and their calls can disagree. Calls of active or inactive are those of the source. Unless noted, the call rests on the fitted dose curve; in most records, active means well fitted curve in the direction sought with a large enough effect; inconclusive means small, poorly fitted or top-dose-only effect, or another doubt; inactive means no such curve, though single readings can be large; an effect the other way counts as inactive or inconclusive.

Key:
[1] = biological target: Single-stranded DNA cytosine deaminase (Homo sapiens) (UniProt Q9GZX7); experiment: Validation qHTS assay for inhibitors of Activation Induced Cytidine Deaminase (AID): AID signal (AID 1347429); further: on the % scale 0 is the no-effect control and ±100 the full control effect
Single-stranded DNA cytosine deaminase (Homo sapiens), sequence (Q9GZX7 whole entry, looked up): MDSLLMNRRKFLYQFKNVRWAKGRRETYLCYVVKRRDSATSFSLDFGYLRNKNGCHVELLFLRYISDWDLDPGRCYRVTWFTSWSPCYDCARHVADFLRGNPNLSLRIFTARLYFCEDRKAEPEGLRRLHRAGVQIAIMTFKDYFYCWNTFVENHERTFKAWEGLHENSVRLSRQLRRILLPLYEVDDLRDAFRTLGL
Procedure, shortened: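 AID+UDG coupled FRET deamination; cpds up to 114 uM final; DJC20/DJC23 substrate, 4 hr RT; NaOH stop, 30 min RT; read Ex 540/Em 590.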

[2] = Primary qHTS for inhibitors of La Crosse Virus (LACV) - induced cell death in SH-SY5Y cells (AID 1508616);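 further: top concentration of the series differs between compounds; 0% = infected DMSO wells and 100% = uninfected DMSO wells; higher means more rescue of cells from virus-induced death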
Procedure, shortened: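 Cytopathicity rescue screen: compounds pinned onto SH-SY5Y cells, which are then infected with LACV (MOI 0.01) and held 6 days at 37C. Percent activity is scaled between infected DMSO control and uninfected DMSO control.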

[3] = biological target: Calcium and integrin-binding protein 1 (Homo sapiens) (UniProt Q99828); experiment: Validation qHTS for Identification of Calcium Integrin Binding protein 1 (CIB1) Competitor (AID 1508618); further: potency means the concentration at half of the fitted maximal effect
Calcium and integrin-binding protein 1 (Homo sapiens), sequence (Q99828 whole entry, looked up): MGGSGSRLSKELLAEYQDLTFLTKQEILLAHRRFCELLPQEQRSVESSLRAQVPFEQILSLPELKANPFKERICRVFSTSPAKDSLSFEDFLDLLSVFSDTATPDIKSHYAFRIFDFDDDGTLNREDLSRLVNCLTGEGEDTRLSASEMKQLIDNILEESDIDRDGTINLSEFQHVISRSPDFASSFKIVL
Procedure, shortened: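 Displacement of FITC-alphaIIb peptide (100 nM) from CIB1-GST (1 uM) is monitored by polarization in quantitative HTS format; buffer carries 5 mM CaCl2 and 125 mM NaCl at pH 7.4, incubations are at room temperature.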

[4] = biological target: Calcium and integrin-binding protein 1 (Homo sapiens) (UniProt Q99828); experiment: Primary qHTS for Identification of Calcium Integrin Binding Protein 1 (CIB1) Competitor (AID 1508620); further: potency means the concentration at half of the fitted maximal effect
Procedure, shortened: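 Fluorescence polarization competition: CIB1-GST (1 uM final) preincubated with compound 15 min at room temperature, then FITC-labeled alphaIIb peptide (100 nM final) added for another 15 min. Polarization read at Ex 480/Em 540.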

[5] = Counterscreen qHTS for small molecule stabilizers of the endoplasmic reticulum resident proteome: GLuc-NoTag assay (AID 1508627); further: potency means the concentration at half of the fitted maximal effect
Procedure, shortened: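 Secreted GLuc lacking the SERCaMP modification is measured in SH-SY5Y cells exposed to compound for 19 h and then to thapsigargin (100 nM, 4 h) to deplete ER calcium; hits retested at 11 concentrations, up to 76.6 uM.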

[6] = Confirmatory qHTS for small molecule stabilizers of the endoplasmic reticulum resident proteome: Secreted ER Calcium Modulated Protein (SERCaMP) assay (AID 1508628); further: nearly all actives have a fitted effect of over 40% in size; further: potency means the concentration at half of the fitted maximal effect
Procedure, shortened: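 GLuc-SERCaMP-expressing SH-SY5Y cells, pretreated 16 h with compound, are challenged with thapsigargin to empty ER calcium stores; after 4 h, coelenterazine is added directly to the medium and luminescence is imaged.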

[7] = Cell Viability qHTS for small molecule stabilizers of the endoplasmic reticulum resident proteome (AID 1508629); conditions: cell viability counter-screen, 100 nM thapsigargin for final 4 h;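 further: compound exposure about 46 h in total before the viability read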; further: potency means the concentration at half of the fitted maximal effect;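 on max response: human SH-SY5Y neuroblastoma cells carrying the GLuc-SERCaMP reporter; on the % scale 0 is the no-effect control and ±100 the full control effect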
[8] = A High-Content qHTS Against Drug Library for the Identification of Small Molecules that Inhibit DYT1 Early Onset Primary Dystonia-Associated Cell Pathology (AID 1645839; calls by dose curve; further: series mostly up to about 46 µM)
Procedure, shortened: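 Induced EGFP-delE TorsinA cells are imaged after 48 h of compound treatment. Punctate fusion-protein distribution gives the %pathology value, while nuclei counts flag toxicity. Wild-type EGFP-hTOR1A cells define the normal pattern.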

[9] = Primary qHTS for small molecule stabilizers of the endoplasmic reticulum resident proteome: Secreted ER Calcium Modulated Protein (SERCaMP) assay (AID 1508630); further: potency means the concentration at half of the fitted maximal effect
Procedure, shortened: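 The SH-SY5Y reporter protocol was run at 3 concentrations up to 38.3 uM (primary) or 11 concentrations (follow-up): 16 h compound, 100 nM thapsigargin for 4 h, then extracellular luciferase luminescence.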

COc1ccccc1OCCNCC(O)COc1cccc2[nH]c3ccccc3c12 (configuration not stated)
inactive: Potency [1] | Potency [2] | Potency [3] | Potency [4] | Potency [6]
active: Potency [5] 44.7 µM and 35.5 µM | Potency [7] 25.1 µM

CC#C[C@]1(O)CC[C@H]2[C@@H]3CCC4=CC(=O)CCC4=C3[C@@H](c3ccc(N(C)C)cc3)C[C@@]21C
inactive: Potency [1] | Potency [2] | Potency [3] | Potency [4]

CN(C)CCC=C1c2ccccc2C=Cc2ccccc21
inactive: Potency [1] | Potency [2] | Potency [3] | Potency [4] | Potency [5]

OCCN(CCO)c1nc(N2CCCCC2)c2nc(N(CCO)CCO)nc(N3CCCCC3)c2n1
inactive and 11.2 µM (active): Potency [4]
active: Potency [3] 14.1 µM | Potency [6] 31.6 µM
inactive: Potency [1] | Potency [2] | Potency [5]

CC(C)NCC(O)c1ccc(O)c(O)c1 (configuration not stated)
inactive: Potency [1] | Potency [2] | Potency [3] | Potency [4] | Potency [6]

Clc1ccc2c(c1)C(N1CCNCC1)=Nc1ccccc1O2
inactive: Potency [1] | Potency [2] | Potency [3] | Potency [4] | Potency [5] | Potency [6] | max response [7] -4.18% | Potency [8]

CC(CCc1ccc(O)cc1)NCCc1ccc(O)c(O)c1 (configuration not stated)
active: Potency [6] 31.6 µM and 39.8 µM and 50.1 µM
inactive: Potency [1] | Potency [2] | Potency [3] | Potency [4] | max response [7] 27%

COc1cc2c(c(OC)c1OC)-c1ccc(OC)c(=O)cc1[C@@H](NC(C)=O)CC2
inactive: Potency [1] | Potency [2] | Potency [3] | Potency [4] | Potency [9] | Potency [8]

CCCNCC(O)COc1ccccc1C(=O)CCc1ccccc1 (configuration not stated)
inactive: Potency [1] | Potency [2] | Potency [3] | Potency [4] | Potency [5] | Potency [6]

O=C(c1ccc(F)cc1)C1CCN(CCn2c(=O)[nH]c3ccccc3c2=O)CC1
inactive: Potency [1] | Potency [2] | Potency [3] | Potency [4] | Potency [5] | Potency [8]

O=C(c1ccc(OCCN2CCCCC2)cc1)c1c(-c2ccc(O)cc2)sc2cc(O)ccc12
inactive: Potency [1] | Potency [2] | Potency [3] | Potency [4] | Potency [5] | Potency [6]

COc1ccccc1OCC(O)CN1CCN(CC(=O)Nc2c(C)cccc2C)CC1 (configuration not stated)
inactive: Potency [1] | Potency [2] | Potency [3] | Potency [4] | Potency [9] | Potency [8]

CN1CCC(=C2c3ccccc3CC(=O)c3sccc32)CC1
active: Potency [6] 20 µM and 25.1 µM
inactive: Potency [1] | Potency [2] | Potency [3] | Potency [4] | Potency [5] | max response [7] 19.1% | Potency [9] | Potency [8]

NS(=O)(=O)c1cc2c(cc1Cl)NCNS2(=O)=O
inactive: Potency [1] | Potency [2] | Potency [3] | Potency [4] | Potency [9] | Potency [8]

O=C1Cc2cc(CCN3CCN(c4nsc5ccccc45)CC3)c(Cl)cc2N1
inactive: Potency [1] | Potency [2] | Potency [3] | Potency [4] | Potency [9]

COc1cc2nc(N3CCN(C(=O)C4COc5ccccc5O4)CC3)nc(N)c2cc1OC (configuration not stated)
inactive: Potency [1] | Potency [2] | Potency [3] | Potency [4] | Potency [9]

Cn1ccc2cc3c(cc21)CCN3C(=O)Nc1cccnc1
inactive: Potency [1] | Potency [2] | Potency [3] | Potency [4]

CCCCc1oc2ccccc2c1C(=O)c1cc(I)c(OCCN(CC)CC)c(I)c1
inactive: Potency [1] | Potency [2] | Potency [3] | Potency [4] | Potency [5] | Potency [6] | max response [7] 10.4%

CC12CC3CC(C)(C1)CC(N)(C3)C2
active: Potency [6] 11.2 µM and 39.8 µM
inactive: Potency [1] | Potency [2] | Potency [3] | Potency [4] | Potency [5] | max response [7] 23.1% | Potency [9]

C[C@H]1c2cccc(O)c2C(O)=C2C(=O)[C@]3(O)C(O)=C(C(N)=O)C(=O)[C@@H](N(C)C)[C@@H]3[C@@H](O)[C@@H]21
inactive: Potency [1] | Potency [2] | Potency [3] | Potency [4] | Potency [9] | Potency [8]

CN1CCN(C2=Nc3cc(Cl)ccc3Nc3ccccc32)CC1
inactive: Potency [1] | Potency [2] | Potency [3] | Potency [4]

COc1cc2nc(N(C)CCCNC(=O)C3CCCO3)nc(N)c2cc1OC (configuration not stated)
inactive: Potency [1] | Potency [2] | Potency [3] | Potency [4]

NC(=O)OCC(COC(N)=O)c1ccccc1
inactive: Potency [1] | Potency [2] | Potency [3] | Potency [4] | Potency [9] | Potency [8]

NC12CC3CC(CC(C3)C1)C2
inactive: Potency [1] | Potency [2] | Potency [3] | Potency [4] | Potency [5] | Potency [6] | max response [7] 12.2% and 7.67% | Potency [8]

COc1ccc2c(c1)c(CC(=O)O)c(C)n2C(=O)c1ccc(Cl)cc1
inactive: Potency [1] | Potency [2] | Potency [3] | Potency [4] | Potency [9]

NC(=O)NO
inactive: Potency [1] | Potency [2] | Potency [3] | Potency [4] | Potency [9] | Potency [8]

NCCCCCC(=O)O
inactive and 33.5 µM (active): Potency [9]
inactive: Potency [1] | Potency [2] | Potency [3] | Potency [4] | Potency [8]

COc1ccc2[nH]cc(CCNC(C)=O)c2c1
inactive: Potency [1] | Potency [2] | Potency [3] | Potency [4] | Potency [9] | Potency [8]

CN1CCC(=C2c3ccccc3C=Cc3ccccc32)CC1
inactive: Potency [1] | Potency [2] | Potency [3] | Potency [4] | Potency [5]
active: Potency [6] 20 µM and 15.8 µM

NCCS(=O)(=O)O
inactive: Potency [1] | Potency [2] | Potency [3] | Potency [4] | Potency [9] | Potency [8]

O=C(CCCN1CCC(O)(c2ccc(Cl)cc2)CC1)c1ccc(F)cc1
inactive: Potency [1] | Potency [2] | Potency [3] | Potency [4]

COc1ccccc1N1CCN(CC(O)COc2cccc3ccccc23)CC1 (configuration not stated)
inactive: Potency [1] | Potency [2] | Potency [3] | Potency [4] | Potency [9]

C[C@](N)(Cc1ccc(O)c(O)c1)C(=O)O
inactive: Potency [1] | Potency [2] | Potency [3] | Potency [4] | Potency [9] | Potency [8]

Fc1ccc([C@@H]2CCNC[C@H]2COc2ccc3c(c2)OCO3)cc1
inactive: Potency [1] | Potency [2] | Potency [3] | Potency [4] | Potency [9]

COc1nc(C)nc(Cl)c1NC1=NCCN1
inactive: Potency [1] | Potency [2] | Potency [3] | Potency [4] | Potency [8]

Cc1cc(C(C)(C)C)cc(C)c1CC1=NCCN1
inactive: Potency [1] | Potency [2] | Potency [3] | Potency [4] | Potency [8]

Cc1cn([C@H]2C=C[C@@H](CO)O2)c(=O)[nH]c1=O
inactive: Potency [1] | Potency [2] | Potency [3] | Potency [4] | Potency [8]

Nc1ccn([C@H]2CC[C@@H](CO)O2)c(=O)n1
inactive: Potency [1] | Potency [2] | Potency [3] | Potency [4] | Potency [9] | Potency [8]

Cn1cnc2c1c(=O)[nH]c(=O)n2C
inactive: Potency [1] | Potency [2] | Potency [3] | Potency [4] | Potency [9] | Potency [8]

Clc1ccccc1C(c1ccccc1)(c1ccccc1)n1ccnc1
inactive: Potency [1] | Potency [2] | Potency [4]

CN1CCN2c3ccccc3Cc3ccccc3C2C1 (configuration not stated)
inactive: Potency [1] | Potency [2] | Potency [3] | Potency [4] | Potency [9] | Potency [8]

NC(CO)C(=O)NNCc1ccc(O)c(O)c1O (configuration not stated)
inactive: Potency [1] | Potency [2] | Potency [3] | Potency [4] | Potency [9] | Potency [8]

N[C@@H](Cc1c[nH]c2ccc(O)cc12)C(=O)O
inactive: Potency [1] | Potency [2] | Potency [3] | Potency [4] | Potency [9] | Potency [8]

CC(C)NCC(O)COc1ccc(CCOCC2CC2)cc1 (configuration not stated)
inactive: Potency [1] | Potency [2] | Potency [3] | Potency [4] | Potency [9] | Potency [8]

CN(C)CCOC(c1ccccc1)c1ccccc1
inactive: Potency [1] | Potency [2] | Potency [3] | Potency [4] | Potency [8]

CCN1CCCC1CNC(=O)c1cc(S(=O)(=O)CC)c(N)cc1OC (configuration not stated)
inactive: Potency [1] | Potency [2] | Potency [3] | Potency [4] | Potency [8]
